Assay [1] can be described thus: qHTS of pediatric cancer cell lines to identify multiple opportunities for drug repurposing: Primary screen for OHS-50 cells (AID 1347103).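 For activity change, negative = cytotoxic: plate controls were DMSO neutral control for no effect and bortezomib positive control for full effect.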 Note: nearly all actives have a fitted effect of over 40% in size. Note: potency is the fitted concentration of half-maximal effect. An outline of the steps:
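Cells (500-1,000/well) rested 5 h, then received compounds for 48 h; metabolically active cells were measured by CellTiter-Glo luminescence. Final concentrations spanned up to 46 µM (MIPE, 11-point) or 0.59 nM-46 µM (NPC, 8-point) in primary screens, 11-point in follow-ups.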
On the technique in general: In qHTS, concentration-response curves come from the screen itself.

Assay [2] can be described thus: qHTS of pediatric cancer cell lines to identify multiple opportunities for drug repurposing: Primary screen for RD cells (AID 1347104).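 Note: plate controls were DMSO for no effect and bortezomib for full effect; nearly all actives have a fitted effect of over 55% in size.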 An outline of the steps: (§1)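 Cells plated at 500-1,000/well in growth medium, compounds added after 5 h. MIPE tested at 11 points (from 0.78 nM), NPC at 8 points (from 0.59 nM). CellTiter-Glo luminescence after 48 h; concentration-response curves from primary screen.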

A short description of assay [3]: qHTS of pediatric cancer cell lines to identify multiple opportunities for drug repurposing: Primary screen for MG 63 (6-TG R) cells (AID 1347105). Note: % is set by controls: 0 for no effect and ±100 for the full control effect; nearly all actives have a fitted effect of over 50% in size. An outline of the steps: as §1
The nature of assay [4]: qHTS of pediatric cancer cell lines to identify multiple opportunities for drug repurposing: Primary screen for control Hh wild type fibroblast cells (AID 1347106).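 Note: series mostly up to about 46 µM; % is set by controls: 0 for no effect and ±100 for the full control effect; a drop in luminescence marks cytotoxicity and a rise apparent proliferation; nearly all actives have a fitted effect of over 55% in size.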 In short, it runs like this:
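Cells (500-1,000/well) in growth media were settled 5 h at 37 degrees C, then given compounds for 48 h. Viability was read as CellTiter-Glo luminescence. Primary runs used MIPE at 11 points (0.78 nM-46 µM) and NPC at 8 points (0.59 nM-46 µM); follow-ups used 11 points.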

Assay [5] in a line: qHTS of pediatric cancer cell lines to identify multiple opportunities for drug repurposing: Primary screen for Rh30 cells (AID 1347107). Note: series mostly up to about 46 µM; % is set by controls: 0 for no effect and ±100 for the full control effect; nearly all actives have a fitted effect of over 75% in size. An outline of the steps: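 Viability after 48 h compound treatment at 37C, 500-1,000 cells/well, read as ATP luminescence with CellTiter-Glo. Primary screens used 11-point (MIPE, 0.78 nM-46 µM) or 8-point (NPC, 0.59 nM-46 µM) final concentrations; follow-up screens used 11-point dilutions.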

Assay [6] in a line: qHTS of pediatric cancer cell lines to identify multiple opportunities for drug repurposing: Primary screen for Rh41 cells (AID 1347108).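 Note: series mostly up to about 46 µM; luminescence drop marks cytotoxic hits; nearly all actives have a fitted effect of over 70% in size.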 In short, it runs like this: as §1

Each structure is given as a SMILES string. Inconclusive results are not listed. Values without a mark were called inactive. Active and inactive are the calls of the source. Calls come from the whole dose curve; as a rule, active = well fitted curve in the direction sought with a large enough effect; inconclusive = small, poorly fitted or top-dose-only effect, or another doubt; inactive = no such curve, though single readings can be large; an effect the other way counts as inactive or inconclusive.

Consider `NCC(=O)O`, for which the Potency entry in assay [1], in assay [2], in assay [3], in assay [4], in assay [5] and in assay [6] was “inactive” throughout.
As for `Cc1onc(-c2c(Cl)cccc2Cl)c1C(=O)Cl`, the Potency result in assay [1], in assay [2], in assay [3], in assay [4], in assay [5] and in assay [6] was “inactive” throughout.
For `CC(C)NCCCC1(C(N)=O)c2ccccc2-c2ccccc21`, the Potency result in assay [1], in assay [2], in assay [3], in assay [4], in assay [5] and in assay [6] was “inactive” throughout.
Turning to `CCOC(=O)c1cc(=O)c2c(OCC(COc3cccc4oc(C(=O)OCC)cc(=O)c34)OC(=O)[C@@H](N)CCCCN)cccc2o1`, the Potency entry in assay [1], in assay [2], in assay [3], in assay [4], in assay [5] and in assay [6] was “inactive” each time.
On to `C[C@H](CN1CCCC1)C(=O)c1ccc(C(F)(F)F)cc1`, for which the Potency entry in assay [1], in assay [2], in assay [3], in assay [4], in assay [5] and in assay [6] was “inactive” in each case.
As for `CN1N=C(C(N)=O)CCC1=O`, the Potency entry in assay [1], in assay [2], in assay [3], in assay [4], in assay [5] and in assay [6] was “inactive” throughout.
Regarding `CC(=O)N(CC(=O)N(C)C)c1ccccc1`, the Potency result in assay [1], in assay [2], in assay [3], in assay [4], in assay [5] and in assay [6] was “inactive” throughout.
Take `CCOC(=O)C(=O)CCc1ccccc1`: the Potency entry in assay [1], in assay [2], in assay [3], in assay [4], in assay [5] and in assay [6] was “inactive” each time.
In the case of `Cc1cccc(OCC(O)CNC(C)(C)C)c1C` (stereo not drawn), the Potency result in assay [1], in assay [2], in assay [3], in assay [4], in assay [5] and in assay [6] was “inactive” throughout.
Turning to `O=C(O)CNC(=O)CNC(=O)CNC(=O)CSC(=O)c1ccccc1`, the Potency result in assay [1], in assay [2], in assay [3], in assay [4], in assay [5] and in assay [6] was “inactive” throughout.
Consider `CC(C)(C)NCC(O)COc1ccccc1OCC1CCCO1` (stereo not drawn), for which the Potency result in assay [1], in assay [2], in assay [3], in assay [4], in assay [5] and in assay [6] was “inactive” throughout.
As to `CC(=O)O[C@@H]1CC2C3CCc4cc(OC(=O)c5ccccc5)ccc4C3CCC2(C)[C@H]1OC(C)=O` (stereo partly drawn), the Potency entry in assay [1], in assay [2], in assay [3], in assay [4], in assay [5] and in assay [6] was “inactive” in each case.
With `OC1(c2ccccc2)CCNCC1`, the Potency result in assay [1], in assay [2], in assay [3], in assay [4], in assay [5] and in assay [6] was “inactive” in each case.
With `Nc1nnnn1-c1ccccc1`, the Potency result in assay [1], in assay [2], in assay [3], in assay [4], in assay [5] and in assay [6] was “inactive” in each case.
Regarding `CN(CC1(C)CCCO1)S(=O)(=O)c1ccc(Cl)c(S(N)(=O)=O)c1` (stereo not drawn), the Potency entry in assay [1], in assay [2], in assay [3], in assay [4], in assay [5] and in assay [6] was “inactive” throughout.
For the compound `O=C1CCCc2c(O)cccc21`, the Potency entry in assay [1], in assay [2], in assay [3], in assay [4], in assay [5] and in assay [6] was “inactive” each time.
As to `CN1Cc2cc(C(=O)N3CCC(C4CCNCC4)CC3)ccc2NC(CC(=O)O)C1=O` (stereo not drawn), the Potency entry in assay [1], in assay [2], in assay [3], in assay [4], in assay [5] and in assay [6] was “inactive” in each case.
Regarding `COc1ccccc1N1CCN(CC(O)COc2cc(OC)c(OC)c(OC)c2)CC1` (stereo not drawn), the Potency entry in assay [1], in assay [2], in assay [3], in assay [4], in assay [5] and in assay [6] was “inactive” throughout.
In the case of `O=C1CC(c2ccc(Cl)cc2)CC(=O)N1`, the Potency result in assay [1], in assay [2], in assay [3], in assay [4], in assay [5] and in assay [6] was “inactive” in each case.
In the case of `CC(C)(Oc1ccc(Cl)cc1)C(=O)OCCCOC(=O)C(C)(C)Oc1ccc(Cl)cc1`, the Potency entry in assay [1], in assay [2], in assay [3], in assay [4], in assay [5] and in assay [6] was “inactive” throughout.
`C=CC[N+]1([C@H]2C[C@H]3[C@@H]4CC[C@H]5C[C@H](OC(C)=O)[C@@H](N6CCCCC6)C[C@]5(C)[C@H]4CC[C@]3(C)[C@H]2OC(=O)CC)CCCCC1`: the Potency result in assay [1], in assay [2], in assay [3], in assay [4], in assay [5] and in assay [6] was “inactive” each time.
Regarding `O=C(c1cc(O)c(O)c(O)c1)c1ccc(O)c(O)c1O`, the Potency in assay [1] was 24.6 µM (active). Moreover, the Potency result in assay [2], in assay [3], in assay [4], in assay [5] and in assay [6] was “inactive” each time.
In the case of `COc1cc(C=O)ccc1O`, the Potency entry in assay [1], in assay [2], in assay [3], in assay [4], in assay [5] and in assay [6] was “inactive” each time.
In the case of `NCC[C@H](O)C(=O)N[C@@H]1C[C@H](N)[C@@H](O[C@H]2O[C@H](CN)[C@@H](O)[C@H](O)[C@@H]2O)[C@H](O)[C@@H]1O[C@H]1O[C@H](CO)[C@@H](O)[C@H](N)[C@@H]1O`, the activity change, negative = cytotoxic is 17.5% [at 0.73 µM] in assay [1]; 8.3% [at 0.597 µM] in assay [2]; -9.26% [at 0.597 µM] in assay [3]; -6.47% [at 0.597 µM] in assay [4]; 20.7% [at 0.597 µM] in assay [5]; 34.1% [at 0.597 µM] in assay [6].
Regarding `CCOc1ccc(NS(=O)(=O)c2ccc(N)cc2)nn1`, the Potency entry in assay [1], in assay [2], in assay [3], in assay [4], in assay [5] and in assay [6] was “inactive” in each case.
As for `CN(C)CCN1CCN(c2cccc(Cl)c2)C1=O`, the Potency entry in assay [1], in assay [2], in assay [3], in assay [4], in assay [5] and in assay [6] was “inactive” each time.
In the case of `NC(=O)COCCN1CCN(C(c2ccccc2)c2ccc(Cl)cc2)CC1` (stereo not drawn), the Potency entry in assay [1], in assay [2], in assay [3], in assay [4], in assay [5] and in assay [6] was “inactive” each time.
`Cc1cccc(C)c1NC(=O)c1ccc(N)cc1`: the Potency entry in assay [1], in assay [2], in assay [3], in assay [4], in assay [5] and in assay [6] was “inactive” throughout.
